# About 83,000 compounds went through this panel and 20% of them were active in at least one assay; those are over-represented in the sample as a whole.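 Single-dose data. Exposure time 48 hours. Values below 10 considered active.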 A number with no mark means an inactive call. Active and inactive are the calls of the source.
# Key:
# Experiment in all cases: NCI-60 one-dose screen, 48 h (100 = growth as untreated, 0 = no growth, -100 = all killed)
# Conditions in all cases: 10 µM unless noted
# T-47D breast = tested on: T-47D breast
# BT-549 breast = tested on: BT-549 breast
# MDA-MB-435 melanoma = tested on: MDA-MB-435 melanoma
# SW-620 colon = tested on: SW-620 colon
# MCF7 breast = tested on: MCF7 breast
# HCT-116 colon = tested on: HCT-116 colon
# HCC-2998 colon = tested on: HCC-2998 colon
# KM12 colon = tested on: KM12 colon
# MDA-MB-468 breast = tested on: MDA-MB-468 breast
SMILES,growth (T-47D breast),growth (BT-549 breast),growth (MDA-MB-435 melanoma),growth (SW-620 colon),growth (MCF7 breast),growth (HCT-116 colon),growth (HCC-2998 colon),growth (KM12 colon),growth (MDA-MB-468 breast)
O=C(NN1C(=O)/C(=C/C=C/c2ccc([N+](=O)[O-])o2)SC1=S)c1ccccc1O,-59.4% (active),-91.3% (active),-89.7% (active),-69.5% (active),-49.7% (active),-68.5% (active),-97% (active),-83.5% (active),-75.4% (active)
S=c1c2ccccc2nc2n1CCc1c-2[nH]c2ccccc12,37.2%,49.9%,88.6%,80.9%,43%,48.7%,64.9%,80.9%,47.9%
O=C(COc1ccc(NC(=O)Nc2ccc(Cl)c(Cl)c2)cc1)N=Nc1c(O)[nH]c2ccc(Br)cc12,-26.4% (active),-71.5% (active),-51.3% (active),-21.2% (active),-1.82% (active),-60.6% (active),-67.3% (active),-87.2% (active),-75% (active)
O=c1oc2ccccc2cc1-c1csc(N2N=C(c3ccccc3)CC2c2ccc(N3CCOCC3)cc2)n1 (stereo unspecified),91.6%,118%,110%,106%,86.5%,109%,121%,103%,99.7%
CCCCCCCCc1ccc(S(=O)(=O)Nc2ccc(CC)cc2C(=O)O)cc1,76.6%,108%,101%,103%,86%,87.7%,113%,97.7%,82.2%
COc1ccc(-c2nc(SC(C)C)nc(NCCc3c[nH]c4ccccc34)c2C#N)cc1,6.31% (active),63%,53.4%,32.9%,7.2% (active),7.04% (active),32.5%,25.5%,30.1%
CN(C)CCn1c2ccccc2c2nc3cc(C(F)(F)F)ccc3nc21,59.4%,62.2%,40.3%,22.5%,6.18% (active),16.8%,41.6%,42.9%,35.3%
CN(C)c1ccnc(NCCCSC(c2ccccc2)(c2ccccc2)c2ccccc2)c1,28%,48.9%,11.3%,8.86% (active),-35.8% (active),-82.3% (active),12.2%,46.7%,-34.9% (active)
Cc1cccc(NC(=O)[C@]23CCC(C)(C)CC2C2=CCC4[C@@]5(C)C[C@@H](O)[C@H](O)[C@@](C)(CO)C5CC[C@@]4(C)[C@]2(C)CC3)c1 (stereo partly specified),13.5%,8.83% (active),25.5%,33.2%,-6.63% (active),1.25% (active),-64% (active),3.56% (active),-8.73% (active)
COc1cc2oc(-c3cccc(C(=O)Nc4ccc(Cl)cc4)c3)cc(=O)c2c(OCCNC(=O)[C@H](CO)NC(=O)OC(C)(C)C)c1OC,29%,-52.3% (active),3.55% (active),33.7%,6.34% (active),7.19% (active),-7.27% (active),17.3%,-4.81% (active)
CCN(CC)c1ccnc(CNCCSC(c2ccccc2)(c2ccccc2)c2ccc(C)cc2)c1,-67.8% (active),-91.9% (active),-90.6% (active),-72.2% (active),-82.4% (active),-88.2% (active),-96.4% (active),-83.9% (active),-92.3% (active)
O=C(/C=C/c1ccc(O)c(O)c1)NC1CCOC1O (stereo unspecified),92.8%,108%,101%,109%,90.7%,103%,99.2%,102%,109%
COc1ccc(-c2c(Nn3cnnn3)no[n+]2[O-])cc1,48.8%,61.1%,44.4%,41.5%,31%,23.8%,56.2%,68.2%,46.3%
CCCCSc1nc(NCCc2c[nH]c3ccccc23)c(C#N)c(-c2ccc(OC)cc2)n1,30.7%,99.4%,72.2%,52.8%,17.7%,21.4%,49.2%,36.2%,51.1%
